“And” between values parts separate entries of the source, which are not always exact repeats. Identical values can stand only once. Inconclusive results are not listed. The source made the active and inactive calls. Calls follow the shape of the dose curve; as a rule, active = well fitted cell-killing curve with a large enough effect; inconclusive = small, poorly fitted or top-dose-only effect; inactive = no such curve, though single readings can be large or run the other way.
% is scaled to controls: 0 for no effect and ±100 for the full control effect; potency is read from the fitted curve at half-maximal effect.

The assay in a line: qHTS of pediatric cancer cell lines to identify multiple opportunities for drug repurposing: Primary screen for A673 cells (AID 1347092). Also: nearly all actives have a fitted effect of over 45% in size. The note with it: A673 Ewing sarcoma viability, CellTiter-Glo ATP luminescence, 48 h; series mostly up to 46 µM; activity change, negative = cytotoxic: at the top concentration. The text has this: Drug repurposing or repositioning has been offered as a strategy for drug development in oncology programs. This approach has special potential for childhood cancers and other rare or orphan diseases, where the expected return on new drug development has been a disincentive to pharmaceuticals. […] In this project we exploit the poly-pharmacology of drugs to discover new indications via phenotypic screening of a panel of 19 well-characterized cell lines derived from solid tumors seen in children and adolescents. The goal is to identify approved drugs with previously unrecognized anticancer properties that has the potential to reveal new mechanisms and biological processes involved in carcinogenesis or drug resistance. We employed a titration-based paradigm (quantitative high-throughput screening or qHTS), where all compounds were tested at multiple concentrations for their effect on cell viability. Concentration-response curves (CRCs) were derived directly from the primary screen, and both potency and efficacy values were used to identify compounds with robust bioactivity profiles. We screened the NIH Chemical Genomics Center (NCGC) Pharmaceutical Collection (NPC) and Mechanism Interrogation Plate (MIPE) small molecule collections of approved and investigational compounds against these cell lines; and measured metabolically active cells after 48 hours of compound treatment as a proxy for cell viability. […] Assay Submitter: Nathalia J. Martinez, National Center for Advancing Translational Sciences, National Institutes of Health, Rockville, MD, USA; email: natalia.martinez@nih.gov. Shen, M et al. Quantitative high-throughput phenotypic screening of pediatric cancer cell lines identifies multiple opportunities for drug repurposing. Oncotarget 2017 Dec 19;9(4):4758-4772. PMID 29435139.
The cells were obtained from University of North Carolina (UNC), Pediatric Preclinical Testing Program (PPT), and Coriell Institute (CI). qHTS cell viability assay: Cells were assayed in growth media at a density of 500-1,000 cells/well. Five microliters of cells were dispensed into 1,536-well, white, solid-bottom, TC-treated plates (Greiner Bio One) using a multidrop dispenser and incubated at 37 degrees C, 5% CO2, under a humidified atmosphere for 5 hours. Twenty-three nanoliters of compounds and controls (neutral control DMSO or positive control bortezomib at final concentration of 2.3 uM) were subsequently transferred by Kalypsys pintool. For primary screens, the MIPE collection was tested at 11-point dilutions (final concentrations range from 0.78 nM to 46 µM) and the NPC collection at 8-point dilutions (final concentrations range from 0.59 nM to 46 µM). Compounds tested in follow-up screens were assayed at 11-point dilutions. Cells were incubated for 48 hours, followed by addition of 3 uL of CellTiter-Glo (Promega). After a 15min incubation at room temperature, samples were analyzed for luminescence intensity using a ViewLux High-throughput CCD imager equipped with clear filters.
(qHTS replaces the single test concentration by a dilution series.)
With `NC(N)=Nc1nc(CSCC/C(N)=N/S(N)(=O)=O)cs1`, the “activity change, negative = cytotoxic” value was -11.1% (inactive).
As to `CC(=O)O[C@]1(C(C)=O)CC[C@@H]2[C@@H]3C[C@H](C)C4=CC(=O)CC[C@]4(C)[C@H]3CC[C@@]21C`, the Potency was 18.7 µM (active).
Same read-out and setting: the figure for `O=C(NCc1ccccc1)c1csc(Nc2ccncn2)n1` is 23.5 µM (active).
For the compound `C[C@H]1[C@H](NC(=O)C(=NOC(C)(C)C(=O)O)c2csc(N)n2)C(=O)N1S(=O)(=O)O`, the “activity change, negative = cytotoxic” value was -4.99% (inactive).
`CC[C@@]1(O)C[C@H](O[C@H]2C[C@H](N(C)C)[C@H](O[C@H]3C[C@H](O)[C@H](O[C@H]4CCC(=O)[C@H](C)O4)[C@H](C)O3)[C@H](C)O2)c2c(cc3c(c2O)C(=O)c2c(O)cccc2C3=O)[C@@H]1C(=O)OC`: the Potency was 4.69 µM (active).
Regarding `COC(=O)C1=CO[C@@H](O)[C@@H]2C(CO)=CC[C@@H]12`, the “activity change, negative = cytotoxic” value is 11.6% (inactive).
On to `N[C@@]1(C(=O)O)CS(=O)(=O)[C@H]2[C@H](C(=O)O)[C@H]21`, for which the Potency is 1.87 µM (active).
In the case of `CNC1CCC(N(Cc2cccc(-c3ccncc3)c2)C(=O)c2sc3c(F)ccc(F)c3c2Cl)CC1` (stereo not given), the Potency is 23.5 µM (active).
As to `CO[C@H]1C[C@@H]2CC[C@@H](C)[C@@](O)(O2)C(=O)C(=O)N2CCCC[C@@H]2C(=O)O[C@H]([C@@H](C)C[C@@H]2CC[C@H](O)[C@H](OC)C2)CC(=O)[C@H](C)C=C(C)[C@@H](O)[C@@H](OC)C(=O)[C@H](C)C[C@H](C)C=CC=CC=C1C`, the “activity change, negative = cytotoxic” value was -36.1% (inactive).
Regarding `COc1ccc(-c2cc(=O)c3c(O)cc(O)cc3o2)cc1O`, the Potency was 4.69 µM (active).
For `O=c1c(-c2ccc(O)cc2)coc2cc(O[C@@H]3O[C@H](CO)[C@H](O)[C@H](O)[C@H]3O)ccc12`, the “activity change, negative = cytotoxic” value was 3.77% (inactive).
Regarding `CO[C@H]1C=CC=C(C)C(=O)NC2=CC(=O)C(NCCN(C)C)=C(C[C@@H](C)C[C@H](OC)[C@@H](O)[C@@H](C)C=C(C)[C@@H]1OC(N)=O)C2=O`, the Potency is 0.0743 µM (active).
In the case of `C[N+](C)(C)CCCCCC[N+](C)(C)C`, the “activity change, negative = cytotoxic” value was 4.66% (inactive).
Consider `CN(C)CCC=C1c2ccccc2COc2ccc(CC(=O)O)cc21`, for which the Potency was 18.7 µM (active).
With `O=c1cc(-c2ccc(O)cc2)oc2cc(O)cc(O)c12`, the Potency was 1.18 µM (active).
Take `NC1CCC(Nc2nc(Nc3ccc(C(=O)N4CCCCC4)cc3)c3ncn(-c4cccc(F)c4)c3n2)CC1` (stereo not given): the “activity change, negative = cytotoxic” value was -5.02% (inactive).
Turning to `CCN(CC)CCOC(=O)c1ccc(N)cc1`, the “activity change, negative = cytotoxic” value was 0.487% (inactive).
On to `O=C(O)C=Cc1ccc(O)c(O)c1`, for which the Potency is 11.8 µM (active).
Turning to `CC(=O)Nc1ccc([C@H](C)C(=O)Nc2ncc(C(C)C)s2)cc1`, the Potency was 0.743 µM (active).
Take `CCN1CCC[C@H]1CNC(=O)c1cc(S(N)(=O)=O)ccc1OC`: the “activity change, negative = cytotoxic” value was 2.73% (inactive).
Same read-out and setting: the figure for `CC(C)(C)c1ccc(C(O)CCCN2CCC(C(O)(c3ccccc3)c3ccccc3)CC2)cc1` (stereo not given) is 2.09% (inactive).
`COc1cc2ncnc(Nc3ccc(F)c(Cl)c3)c2cc1OCCCN1CCOCC1`: the Potency is 1.71 µM (active) and 21.1 µM (active).
For `CNC(=O)c1ccc2cc(C3(O)CCn4cncc43)ccc2c1` (stereo not given), the “activity change, negative = cytotoxic” value is 1.54% (inactive).
With `O=C(O)Cc1cccc2ccccc12`, the Potency result was “inactive”.
In the case of `NS(=O)(=O)c1cccc2c1C(=O)c1cccc(O)c1C2=O`, the Potency is 0.372 µM (active).
For the compound `CC1(C)CCC[C@@]2(C)[C@@H]1CC[C@@]1(C)OC(=O)C[C@H]21`, the “activity change, negative = cytotoxic” value was -4.26% (inactive).
Regarding `C[C@H](NC(=O)C(=O)Nc1ccccc1C(C)(C)C)C(=O)N[C@@H](CC(=O)O)C(=O)COc1c(F)c(F)cc(F)c1F`, the Potency was 23.5 µM (active).
As to `N#CC(=C(N)Sc1ccccc1N)C(C#N)=C(N)Sc1ccccc1N`, the Potency was 2.35 µM (active).
Take `C=C1C(=O)[C@@]23C(CC[C@@H]1[C@H]2O)[C@@]12CO[C@]3(O)[C@@H](O)[C@@H]1C(C)(C)CC[C@@H]2O` (stereo not given in full): the Potency was 3.72 µM (active).
On the same count and under the same terms, the figure for `CC(C)n1nc(-c2ccc3oc(N)nc3c2)c2c(N)ncnc21` is 0.0037 µM (active); for `Clc1cc(Cl)cc(CNc2ncncc2-c2ccc3c(c2)OCO3)c1` it is 14.8 µM (active).
On the same count and under the same terms, the figure for `COc1cc2nc(-c3ccc(N4CCN(C)CC4)cc3)nc(NCCN3CCOCC3)c2cc1OC` is 0.0235 µM (active).
`CC(C)(C)COc1ccc(-n2cc(C(=O)O)cn2)cc1C#N`: the “activity change, negative = cytotoxic” value was 5.4% (inactive).
Turning to `CO[C@H]1C[C@@H]2CC[C@@H](C)[C@@](O)(O2)C(=O)C(=O)N2CCCC[C@@H]2C(=O)O[C@H]([C@H](C)C[C@@H]2CC[C@H](OP(C)(C)=O)[C@H](OC)C2)CC(=O)[C@H](C)C=C(C)[C@@H](O)[C@@H](OC)C(=O)[C@H](C)C[C@H](C)C=CC=CC=C1C`, the “activity change, negative = cytotoxic” value is -40.6% (inactive).
Same read-out and setting: the figure for `CC(C)(C)c1cc(C(=O)O)c(NC(=O)Nc2ccc3[nH]ncc3c2)s1` is -11.1% (inactive).
With `CC[C@]1(O)C[C@@H]2CN(CCc3c([nH]c4ccccc34)[C@@](C(=O)OC)(c3cc4c(cc3OC)N(C=O)[C@@H]3C45CCN4CC=C[C@](CC)([C@H]45)[C@@H](OC(C)=O)[C@]3(O)C(=O)OC)C2)C1` (stereo not given in full), the Potency was 11.8 µM (active).
As to `O=C(NC1CCOCC1)c1ccc(-c2cc(-c3cn[nH]c3-c3ccccn3)ccn2)cc1`, the “activity change, negative = cytotoxic” value is 2.58% (inactive).
Regarding `O=c1[nH]cnc2c1ncn2[C@H]1CC[C@@H](CO)O1`, the Potency was 29.6 µM (active).
For the compound `Nc1ncnc2c1nc(Cl)n2[C@@H]1O[C@H](CO)[C@@H](O)[C@@H]1O`, the Potency is 23.5 µM (active).
As for `CC(C)=CC[C@@H](O)C1=CC(=O)c2c(O)ccc(O)c2C1=O`, the Potency was 0.935 µM (active).

The values are drawn from PubChem BioAssay (NCATS).
